# Screens as filed in PubChem.
# Cycloheximide cs: affects cycloheximide protein synthesis inhibition readout, counter-screen | cell reporter, cycloheximide protein synthesis inhibition counterscreen | max response, % | 300,000 tested, 12% active | AID 2314; in the data active means max response mostly above about 13%, no sharp cut-off; inactive means mostly below about 14%; further: read at 38.3 µM for the half of the compounds with a filed dose; 0% is about no effect
# Shiga inhibitor: Shiga toxin inhibition. Vero cells, Shiga toxin protein synthesis inhibition reporter. inhibition, % at 38.7 µM. 290,000 tested, 9.2% active; in the data active means inhibition mostly above about 28%, no sharp cut-off; inactive means mostly below about 43%; further: 0% is about no effect
# Tb PYK inh: inhibitors of Trypanosoma brucei pyruvate kinase. 410,000 tested, 0.12% active. Potency, µM (highest dose often 76.8 µM), inactives show at the top dose activity, negative = inhibition, actives largely listed as inhibitors. TbPYK enzyme, Kinase-Glo Plus ATP luminescence, 45 min; active means well fitted curve in the direction sought with a large enough effect; inconclusive means small, poorly fitted or top-dose-only effect, or another doubt; inactive means no such curve, though single readings can be large; an effect the other way counts as inactive or inconclusive; further: potency means the concentration at half of the fitted maximal effect; on the % scale 0 is the no-effect control and ±100 the full control effect; nearly all actives have a fitted effect of over 50% in size
#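 In this concentration-response screen, enzyme-free wells defined baseline while DMSO plates tracked drift. Each reaction combined TbPYK, substrate, compound and 130 uM ADP for 45 min at room temperature. Kinase-Glo Plus luminescence gave the signal.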
# NS1 function inh: inhibitors of influenza NS1 protein function; Potency, µM (top dose mostly 46.1 µM), for the others: at the highest dose activity, positive = more growth; 270,000 tested, 0.4% active; further: potency means the concentration at half of the fitted maximal effect; actives are rising curves; nearly all actives have a fitted effect of over 50% in size
#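 Recovery from NS1-induced slow growth read by OD600 in budding yeast switched to galactose assay medium (pH 6.0, -URA) at 1:100 dilution. Compound 23 nl per well; the matching strain lacking NS1 serves as control.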
# LmPK inhibitor: inhibitors of Leishmania mexicana pyruvate kinase. 290,000 tested, 0.37% active. Q27686. Potency, µM (titrated, usually from 57.5 µM), inactives show top-dose activity change, negative = inhibition, hits mostly inhibitors. purified LmPK, Kinase-Glo ATP luminescence, 1 h; active means well fitted curve in the direction sought with a large enough effect; inconclusive means small, poorly fitted or top-dose-only effect, or another doubt; inactive means no such curve, though single readings can be large; an effect the other way counts as inactive or inconclusive; further: potency means the concentration at half of the fitted maximal effect; on the % scale 0 is the no-effect control and ±100 the full control effect
# Target sequence (Q27686 whole entry, looked up): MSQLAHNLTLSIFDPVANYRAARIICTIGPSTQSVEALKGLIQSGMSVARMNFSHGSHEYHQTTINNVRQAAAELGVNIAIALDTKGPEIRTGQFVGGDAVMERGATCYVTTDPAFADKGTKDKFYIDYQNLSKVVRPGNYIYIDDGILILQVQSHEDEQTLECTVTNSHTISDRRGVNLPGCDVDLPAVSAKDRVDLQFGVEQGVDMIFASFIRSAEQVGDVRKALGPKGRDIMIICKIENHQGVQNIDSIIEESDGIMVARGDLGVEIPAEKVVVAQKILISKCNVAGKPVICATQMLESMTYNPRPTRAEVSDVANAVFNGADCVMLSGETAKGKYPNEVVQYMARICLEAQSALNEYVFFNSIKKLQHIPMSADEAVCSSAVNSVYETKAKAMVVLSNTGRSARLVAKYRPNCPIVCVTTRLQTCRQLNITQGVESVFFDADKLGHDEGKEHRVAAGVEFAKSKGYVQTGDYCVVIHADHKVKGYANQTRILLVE
#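 Kinase-Glo luminescence read after 1 h RT reaction of 0.1 nM LmPK with 0.5 mM PEP and 0.1 mM ADP. Activity scaled between uninhibited and enzyme-free controls.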
# SARS PLP yeast: inhibitors of SARS-CoV papain-like protease in yeast; S. cerevisiae expressing SARS-CoV PLpro, growth rescue; Potency, µM (doses to about 32.9 µM), for the others: top-dose activity, positive = growth rescue, actives largely listed as activators; 330,000 tested, 0.19% active; AID 485353; further: potency means the concentration at half of the fitted maximal effect; 0% is about no effect; nearly all actives have a fitted effect of over 55% in size
# * hit, by the source's call; ? = inconclusive; nt = no result given. Only a selection was taken, and hits are over-represented in it overall. Unless noted, the call rests on the fitted dose curve.
SMILES,Cycloheximide cs,Shiga inhibitor,Tb PYK inh,NS1 function inh,LmPK inhibitor,SARS PLP yeast
Cc1cc(C(=O)N/N=C/c2ccc(-c3cccc(Cl)c3)o2)n[nH]1,6,21,-2%,-2%,10%,0%
O=C1c2ccccc2C(=O)N1CCc1c[nH]c2ccc(O)cc12,34*,46,-3%,2%,2%,1%
CCc1ccc(OCc2cnc(Cl)s2)cc1,28*,78,2%,2%,-6%,2%
O=C(NCc1ccccc1)c1cccc(S(=O)(=O)NCc2ccccc2)c1,-2,-6,-2%,-2%,1%,9%
Cc1cc(Cn2ccnc2)c(C)c([N+](=O)[O-])c1Cn1ccnc1,-2,-3,5%,3%,0%,0%
COc1cc2sc(-c3ccc(S(C)(=O)=O)cc3)c(-c3ccc4c(c3)OCO4)c2cc1OC,nt,nt,-3%,nt,nt,-1%
O=C(CN1CCOCC1)N/N=C/c1cccc2ccccc12,-3,-6,-3%,11%,3%,6%
CNC(=S)N1N=C2c3ccccc3CCC2C1c1ccccc1Cl (configuration not stated),6,0,-2%,11%,-2%,-1%
COCCCNC(=O)c1oc2c(c1C)-c1nn(Cc3cccc(Cl)c3)cc1CC2,nt,nt,-4%,nt,nt,nt
COC(=O)c1ccc(-n2c(C)cc(C(=O)COC(=O)CC3Sc4ccccc4NC3=O)c2C)cc1 (configuration not stated),21*,26*,-2%,13%,2%,-1%
COc1ccccc1NC(=O)CCSc1nc(C)cc(C)n1,-2,-3,6%,2%,0%,-1%
Cc1ccc(O)c(NC(=O)c2cc(-c3ccccc3)on2)c1,66*,nt,7%,21%,3%,?
Cc1ccc(-c2nc(CS(=O)CC(=O)NCCN3CCCCC3C)c(C)o2)cc1 (configuration not stated),-3,-4,-12%,10%,-1%,1%
COc1cc(/C=C(\C#N)C(=O)Nc2ccccc2F)ccc1OCCN1CCOCC1,25*,14,0%,6%,-10%,-2%
Cc1cc(C(=O)Nc2sc3c(c2C#N)CCC3)no1,26*,38*,2%,-33%,1%,-9%
CN1CCN(C(=O)C(=O)Nc2c3c(nn2-c2ccc(F)cc2)CSC3)CC1,nt,nt,-2%,nt,nt,nt
CC(C)CN1CCCC2(CCN(S(=O)(=O)c3ccccc3)CC2)C1,nt,nt,1%,nt,nt,nt
COc1ccc(/C=C/C(=O)OCC(=O)N2c3ccccc3CC2C)cc1 (configuration not stated),nt,nt,-11%,nt,nt,nt
Cc1ccc(C(=O)N/N=C\c2cccs2)cn1,25*,82*,3%,nt,-3%,0%
Cc1ccc(S(=O)(=O)CCC(=O)N(C)C2CCCCC2)cc1,13*,26,8%,-1%,3%,-4%
Cc1[nH]n(-c2ccccc2)c(=O)c1N=Nc1ccc(F)cc1,13*,31,2%,-8%,2%,0%
O=C(OCC(=O)N1CCCCCC1)c1ccc([N+](=O)[O-])cc1Cl,15*,27,1%,-1%,0%,4%
NC(=O)c1ccccc1NC(=O)/C=C/c1c(Cl)cccc1Cl,27*,143*,7%,0%,4%,1%
COCCCNC(=O)c1ccccc1Oc1ccccc1,-3,12,1%,1%,5%,-3%
Cc1ccc2sc(NC(=O)C3CC3)nc2c1C,36*,63*,1%,-43%,3%,-32%
Cc1ccc(C(=O)N2CCN(c3cc4c(cc3[N+](=O)[O-])n(C)c(=O)n4C)CC2)cc1,10,-4,-7%,-3%,1%,8.9µM*
O=[N+]([O-])c1ccc2nc(C3CCCCC3)[nH]c2c1,18*,46*,-2%,-38%,2%,1%
COC(=O)C1=C(c2ccc(-c3ccccc3)c(F)c2)C[C@@H]2CC[C@H]1N2C(=O)NC(C)C,nt,nt,3%,nt,nt,3%
Cc1csc(=Nc2ccccc2)n1CCCN1CCCC1=O,2,15,-10%,5%,0%,0%
